Test results reported in PubChem BioAssay (NCI).
The panel holds about 79,000 compounds, 15% with a hit somewhere; the sample as a whole holds those more often. Active and inactive are the calls of the source. Rule as the data show it: active = growth inhibition above about 70%; inactive = the rest.

Tests used:
[1] = NCI Yeast Anticancer Drug Screen. Data for the rad52 strain (AID 147);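 also: 0% = growth of vehicle-treated control cultures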; settings: S. cerevisiae rad52 mutant growth inhibition, hits give high values
Method in brief: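 Measured: yeast growth inhibition. System: strain with a defined DNA damage repair alteration. Reference: vehicle-treated control cultures.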

[2] = NCI Yeast Anticancer Drug Screen. Data for the wt1 strain (AID 149);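 also: 0% = growth of vehicle-treated wt1 cultures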; settings: S. cerevisiae wt1 strain (SPY 50644) growth inhibition, hits give high values
Method in brief: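 Each compound is tested on wt1 yeast and the loss of growth versus vehicle gives the inhibition value.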

[3] = NCI Yeast Anticancer Drug Screen. Data for the rad50EPP+ strain (AID 151);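 also: 0% = growth of vehicle-treated control cultures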; settings: S. cerevisiae rad50 mutant strain, hits give high values
Method in brief: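 One strain with a rad50 alteration (rad50EPP+) was compound-treated, its growth then compared to that of vehicle controls.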

[4] = NCI Yeast Anticancer Drug Screen. Data for the mgt1 strain (AID 153); settings: S. cerevisiae mgt1 mutant growth inhibition, hits give high values
Method in brief: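 After exposure of the mgt1 yeast mutant to compound, growth was measured and reported as inhibition compared with vehicle controls.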

[5] = NCI Yeast Anticancer Drug Screen. Data for the rad50 strain (AID 155);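 also: 0% = growth of vehicle-only cultures of the same strain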; settings: S. cerevisiae rad50 strain growth inhibition, hits give high values
Method in brief: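 Vehicle-treated cultures provide the reference for the growth inhibition reported for compound-exposed, repair-deficient yeast.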

[6] = NCI Yeast Anticancer Drug Screen. Data for the mec2-1 strain (AID 157); settings: S. cerevisiae mec2-1 strain, hits give high values
Method in brief: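 Test agents were screened against the mec2-1 yeast strain, with defined DNA repair or cell cycle alteration. Growth was scored as inhibition against vehicle-only controls.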

[7] = NCI Yeast Anticancer Drug Screen. Data for the rad14 strain (AID 159);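 also: 0% = growth of vehicle-treated control cultures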; settings: S. cerevisiae rad14 strain growth inhibition, hits give high values
Method in brief: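 Inhibition of growth is reported for a repair-deficient yeast mutant following compound treatment, calculated relative to cultures that received vehicle.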

[8] = NCI Yeast Anticancer Drug Screen. Data for the sgs1 mgt1 strain (AID 161);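 also: 0% = growth of cultures given vehicle only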; settings: S. cerevisiae sgs1 mgt1 strain, hits give high values
Method in brief: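 Read-out: growth inhibition vs vehicle controls. Cells: mutant yeast strain deficient in DNA damage repair.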

[9] = NCI Yeast Anticancer Drug Screen. Data for the CLN2oe strain (AID 163);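 also: 0% = growth of vehicle-only control cultures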; settings: S. cerevisiae CLN2oe strain, hits give high values
Method in brief: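 Here, growth inhibition in a cell-cycle-altered yeast strain after compound exposure was quantified against vehicle control growth.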

[10] = NCI Yeast Anticancer Drug Screen. Data for the cln2 rad14 strain (AID 165);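 also: 0% = growth equal to vehicle treated cultures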; settings: S. cerevisiae cln2 rad14 strain, hits give high values
Method in brief: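 Growth of compound-exposed yeast (cln2 rad14 genotype) measured and expressed as inhibition relative to vehicle.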

[11] = NCI Yeast Anticancer Drug Screen. Data for the bub3 strain (AID 167); settings: S. cerevisiae bub3 mutant strain, hits give high values
Method in brief: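 Mutant yeast screening strain plus compound; vehicle-treated cultures serve as the 0% inhibition reference.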

[12] = NCI Yeast Anticancer Drug Screen. Data for the mlh1 strain (AID 171);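 also: 0% = growth of vehicle-treated control cultures of the same strain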; settings: S. cerevisiae mlh1 strain growth inhibition, hits give high values
Method in brief: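 Here the genetically defined yeast mutant is grown with each compound, and the extent to which its growth falls below that of vehicle-exposed cells is reported.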

[13] = NCI Yeast Anticancer Drug Screen. Data for the sgs1 strain (AID 173);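 also: 0% = growth of vehicle-only control cultures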; settings: S. cerevisiae sgs1 mutant, hits give high values
Method in brief: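 Relative growth inhibition, referenced to vehicle, was determined in a yeast strain with a defined alteration affecting DNA damage repair or cell cycle control after compound exposure.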

[14] = NCI Yeast Anticancer Drug Screen. Data for the mlh1 rad18 strain (AID 175); settings: S. cerevisiae mlh1 rad18 strain growth inhibition, hits give high values
Method in brief: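 In this whole-cell yeast screen, a strain with altered DNA damage repair is challenged with compound, and its growth is measured against matched vehicle-treated controls.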

[15] = NCI Yeast Anticancer Drug Screen. Data for the rad18 strain (AID 177); settings: S. cerevisiae rad18 mutant growth inhibition, hits give high values
Method in brief: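 Screen uses a yeast strain with a defined lesion in DNA damage repair; compound effect is read as loss of growth compared to untreated vehicle cultures.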

[16] = at 5.0 µM (retest, dose inferred, filed as 0.5)
[17] = at 50.0 µM (retest, dose inferred, filed as 5.0)

Measured: growth inhibition

O=C1c2cccc3cc([N+](=O)[O-])cc(c23)C(=O)N1CCN1CCCC1
active: [1]; at 33.0 µM 90% | [1]; at 100.0 µM 94% | [3]; at 33.0 µM 73% | [3]; at 100.0 µM 83% | [5]; at 33.0 µM 88% | [5]; [17] 95% | [5]; at 100.0 µM 91% | [15]; at 100.0 µM 73%
inactive: [1]; at 1.2 µM 33% | [1]; at 3.7 µM 61% | [1]; at 11.0 µM 63% | [2]; at 1.2 µM 8% | [2]; at 3.7 µM 8% | [2]; at 11.0 µM 0% | [2]; at 33.0 µM 3% | [2]; at 100.0 µM 25% | [3]; at 1.2 µM 13% | [3]; at 3.7 µM 23% | [3]; at 11.0 µM 39% | [4]; at 1.2 µM -6% | [4]; at 3.7 µM 10% | [4]; at 11.0 µM 8% | [4]; at 33.0 µM 7% | [4]; at 100.0 µM 44% | [5]; at 1.2 µM 16% | [5]; at 3.7 µM 48% | [5]; [16] 11% | [5]; at 11.0 µM 62% | [5]; at 50.0 µM 66.7% | [6]; at 1.2 µM 5% | [6]; at 3.7 µM 5% | [6]; [16] 11% | [6]; at 11.0 µM -3% | [6]; at 33.0 µM -4% | [6]; [17] 30% | [6]; at 50.0 µM 28.1% | [6]; at 100.0 µM 38% | [7]; at 1.2 µM 12% | [7]; at 3.7 µM 11% | [7]; at 11.0 µM 14% | [7]; at 33.0 µM 5% | [7]; at 100.0 µM 28% | [8]; [16] 8% | [8]; [17] 12% | [8]; at 50.0 µM -14.2% | [9]; at 1.2 µM 7% | [9]; at 3.7 µM 25% | [9]; at 11.0 µM 25% | [9]; at 33.0 µM 39% | [9]; at 100.0 µM 61% | [10]; [16] 9% | [10]; [17] 36% | [10]; at 50.0 µM -15.8% | [11]; at 1.2 µM 9% | [11]; at 3.7 µM 20% | [11]; [16] 9% | [11]; at 11.0 µM 13% | [11]; at 33.0 µM 17% | [11]; [17] 12% | [11]; at 50.0 µM -11.2% | [11]; at 100.0 µM 35% | [12]; at 1.2 µM 0% | [12]; at 3.7 µM 20% | [12]; at 11.0 µM -4% | [12]; at 33.0 µM 18% | [12]; at 100.0 µM 39% | [13]; at 1.2 µM 0% | [13]; at 3.7 µM 0% | [13]; at 11.0 µM 2% | [13]; at 33.0 µM 19% | [13]; at 100.0 µM 50% | [14]; [16] 3% | [14]; [17] 18% | [14]; at 50.0 µM -41.9% | [15]; at 1.2 µM 24% | [15]; at 3.7 µM 23% | [15]; at 11.0 µM 33% | [15]; at 33.0 µM 15%

C(=N/NC1=NCCN1)/c1c2ccccc2c(/C=N\NC2=NCCN2)c2ccccc12
active: [1]; at 1.2 µM 70% | [1]; at 3.7 µM 86% | [1]; at 11.0 µM 94% | [1]; at 33.0 µM 94% | [1]; at 100.0 µM 96% | [2]; at 100.0 µM 86% | [3]; at 11.0 µM 81% | [3]; at 33.0 µM 92% | [3]; at 100.0 µM 94% | [4]; at 100.0 µM 90% | [5]; at 3.7 µM 85% | [5]; [16] 74% | [5]; at 11.0 µM 93% | [5]; at 33.0 µM 94% | [5]; [17] 88% | [5]; at 50.0 µM 82.2% | [5]; at 100.0 µM 94% | [6]; at 33.0 µM 81% | [6]; [17] 80% | [6]; at 50.0 µM 83.6% | [6]; at 100.0 µM 90% | [7]; at 100.0 µM 89% | [8]; [17] 90% | [8]; at 50.0 µM 85.2% | [9]; at 100.0 µM 84% | [11]; [17] 83% | [11]; at 50.0 µM 79.7% | [11]; at 100.0 µM 88%
inactive: [2]; at 1.2 µM -4% | [2]; at 3.7 µM 9% | [2]; at 11.0 µM 9% | [2]; at 33.0 µM 52% | [3]; at 1.2 µM 6% | [3]; at 3.7 µM 33% | [4]; at 1.2 µM -8% | [4]; at 3.7 µM -6% | [4]; at 11.0 µM 4% | [4]; at 33.0 µM 64% | [5]; at 1.2 µM 63% | [6]; at 1.2 µM 6% | [6]; at 3.7 µM 1% | [6]; [16] -13% | [6]; at 11.0 µM 20% | [7]; at 1.2 µM -9% | [7]; at 3.7 µM -25% | [7]; at 11.0 µM -3% | [7]; at 33.0 µM 67% | [8]; [16] -7% | [9]; at 1.2 µM -2% | [9]; at 3.7 µM -12% | [9]; at 11.0 µM 13% | [9]; at 33.0 µM 58% | [10]; [16] 7% | [10]; [17] 56% | [10]; at 50.0 µM 62.5% | [11]; at 1.2 µM -17% | [11]; at 3.7 µM -21% | [11]; [16] -35% | [11]; at 11.0 µM -17% | [11]; at 33.0 µM 58%
